# Measurements taken from PubChem BioAssay (EPA / NIEHS).
# “And” between values parts separate entries of the source, which are not always exact repeats. Equal values may be shown once. Records with an inconclusive call do not appear. Some compounds were tested as several samples or in several runs, with calls that do not always agree. The source made the active and inactive calls. The calls were made as follows: active = hit-call score of the fitted dose curve at least 0.9, where 1 is the maximum; inconclusive = response in the unintended direction; inactive = score below 0.9.
# Molecular target: Glucocorticoid receptor (Homo sapiens) (UniProt P04150)
# Assay: NVS_NR_hGR: NovaScreen (NVS) Nuclear Receptor Binding Assay for human Glucocorticoid Receptor (GR) (AID 2283363)
# Procedure: NVS_NR_hGR is a biochemical, single-readout assay that uses extracted gene-proteins in a cell-free assay. Measurements were taken 16 hours after chemical dosing in a 96-well plate.NVS_NR_hGR is one of one assay component(s) measured or calculated from the NVS_NR_hGR assay. It is designed to make measurements of radioligand binding, a form of binding reporter, as detected with scintillation counting signals by Filter-based radiodetection technology.Data from the assay component NVS_NR_hGR was analyzed into 1 assay endpoint. This assay endpoint, NVS_NR_hGR, was analyzed in the positive analysis fitting direction relative to DMSO as the negative control and baseline of activity. Using a type of binding reporter, loss-of-signal activity can be used to understand changes in the binding as they relate to the gene NR3C1. Furthermore, this assay endpoint can be referred to as a primary readout, because the performed assay has only produced 1 assay endpoint. To generalize the intended target to other relatable targets, this assay endpoint is annotated to the nuclear receptor intended target family, where the subfamily is steroidal.
# Binding assays used specific radioligands (tritiated, iodinated) with non-radioactive competitive displacement ligands in agonist or antagonist protocols (as indicated) and various reference compounds and inhibitors to titrate specific binding to receptors and transporters. Most enzyme assays (CYPs, kinases, phosphatases, proteases, HDACs) used recombinant protein and specific substrates (fluorescence mostly, some colorimetric and radioactive) and inhibitors, followed by a biochemical separation of substrate and product. All assays for the biochemical HTS were initially run in duplicate at a single concentration (10 uM for CYP450 assays and 25 uM for all others). […] Each assay was run with positive and negative controls, and concurrent controls on every plate. The follow-up (secondary) screen tested active chemical-pairs in concentration series, as well as a few additional assays not tested in the primary screen, some selected negative inactives, and several cases re-run in the concentration series for confirmatory purposes.
# Sequence of Glucocorticoid receptor (Homo sapiens) (P04150 whole entry, looked up): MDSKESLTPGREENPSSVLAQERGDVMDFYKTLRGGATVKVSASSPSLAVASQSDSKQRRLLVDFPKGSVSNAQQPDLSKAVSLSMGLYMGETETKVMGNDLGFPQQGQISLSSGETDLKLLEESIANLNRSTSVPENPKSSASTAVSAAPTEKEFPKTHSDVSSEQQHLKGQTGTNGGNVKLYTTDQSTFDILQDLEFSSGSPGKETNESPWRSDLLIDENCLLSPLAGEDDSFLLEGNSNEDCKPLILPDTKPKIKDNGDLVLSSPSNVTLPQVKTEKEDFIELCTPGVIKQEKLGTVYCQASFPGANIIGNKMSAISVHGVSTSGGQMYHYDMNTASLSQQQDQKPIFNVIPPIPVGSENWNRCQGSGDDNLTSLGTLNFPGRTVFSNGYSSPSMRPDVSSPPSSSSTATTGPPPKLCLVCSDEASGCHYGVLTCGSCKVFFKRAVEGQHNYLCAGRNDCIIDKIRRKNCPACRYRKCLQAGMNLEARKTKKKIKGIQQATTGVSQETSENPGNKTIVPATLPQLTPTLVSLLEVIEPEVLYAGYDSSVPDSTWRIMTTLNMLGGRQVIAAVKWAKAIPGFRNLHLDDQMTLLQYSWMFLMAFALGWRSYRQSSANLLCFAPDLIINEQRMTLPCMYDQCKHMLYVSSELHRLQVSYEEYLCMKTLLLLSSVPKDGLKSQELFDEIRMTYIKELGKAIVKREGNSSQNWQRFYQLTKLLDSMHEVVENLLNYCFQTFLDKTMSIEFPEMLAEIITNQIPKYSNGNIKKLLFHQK
SMILES,AC50,outcome
COC(=O)c1ccccc1C(=O)O,5.83 µM (active),–
CCCN(CCC)C(=O)SCC,7.09 µM (active),–
CC(C)CCCCCCc1ccc(O)cc1,7.09 µM (active) and 16.2 µM (active) and 15.9 µM (active),–
S=C([S-])NCCNC(=S)[S-].[Mn+2],10.1 µM (active),–
CCCCC(CC)CN1C(=O)C2C3C=CC(C3)C2C1=O (stereo not drawn),25 µM (active),–
C[C@]12CC[C@@H]3c4ccc(O)cc4C[C@@H](CCCCCCCCCS(=O)CCCC(F)(F)C(F)(F)F)[C@H]3[C@@H]1CC[C@@H]2O (stereo partly drawn),13.1 µM (active),inactive
CC1(C)C(C=C(Cl)Cl)C1C(=O)OCc1cccc(Oc2ccccc2)c1 (stereo not drawn),–,inactive
O=C(c1ccc(O)cc1O)c1ccc(O)cc1O,9.33 µM (active) and 8.91 µM (active) and 10.9 µM (active),–
CSC(=O)c1cccc2nnsc12,–,inactive
CCCCC(CC)COC(=O)c1ccccc1C(=O)O (stereo not drawn),7.38 µM (active),–
Oc1ccc(C(c2ccc(O)cc2)C(Cl)(Cl)Cl)cc1,1.01 µM (active),–
C=CCOC(Cn1ccnc1)c1ccc(Cl)cc1Cl (stereo not drawn),15.4 µM (active),–
